Assay outcomes (PubChem BioAssay)
In the library only some 4.1% were active in any assay of this set; here they are far more common.
Gli-Sufu block – blocks Gli-Sufu signaling in a luciferase reporter; AID 588413; Sufu-KO-LIGHT fibroblasts, Gli luciferase reporter luminescence; 340,000 compounds, 0.74% hits; inhibition, % at 5 µM;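 active = inhibition above about 55%, limit read from the data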;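 also: 0% = DMSO-treated cells and 100% = wells with medium but no cells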
Jurkat NFkB inh – lowers PMA/ionomycin-induced NF-kB signal in Jurkat cells; PMA/ionomycin-induced NF-kB luciferase reporter, luminescence; inhibition, % at 4 µM; 330,000 compounds, 0.53% hits; AID 435003; in the data active = inhibition above about 50%
Mdm2 MdmX PPI – inhibitors of human Mdm2/MdmX interaction; O15151+Q00987; SaOS-2 split-luciferase Mdm2/MdmX complementation, luminescence; inhibition, % at 8 µM; 330,000 compounds, 3% hits; AID 485346;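 active = inhibition of at least 50% at 8 µM in the primary screen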
Target sequence (O15151 whole entry, looked up): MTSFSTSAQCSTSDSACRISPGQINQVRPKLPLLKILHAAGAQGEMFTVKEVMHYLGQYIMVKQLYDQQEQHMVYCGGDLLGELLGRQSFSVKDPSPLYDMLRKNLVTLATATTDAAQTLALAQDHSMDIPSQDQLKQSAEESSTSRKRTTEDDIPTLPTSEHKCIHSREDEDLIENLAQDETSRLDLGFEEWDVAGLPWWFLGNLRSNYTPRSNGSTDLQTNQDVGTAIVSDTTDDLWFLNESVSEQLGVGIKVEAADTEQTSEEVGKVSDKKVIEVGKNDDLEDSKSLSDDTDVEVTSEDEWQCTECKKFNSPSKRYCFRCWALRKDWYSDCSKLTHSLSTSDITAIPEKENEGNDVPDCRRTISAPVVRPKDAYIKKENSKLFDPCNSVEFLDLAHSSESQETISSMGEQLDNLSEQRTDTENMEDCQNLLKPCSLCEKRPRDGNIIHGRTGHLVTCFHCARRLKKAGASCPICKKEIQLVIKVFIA
Target sequence (Q00987 whole entry, looked up): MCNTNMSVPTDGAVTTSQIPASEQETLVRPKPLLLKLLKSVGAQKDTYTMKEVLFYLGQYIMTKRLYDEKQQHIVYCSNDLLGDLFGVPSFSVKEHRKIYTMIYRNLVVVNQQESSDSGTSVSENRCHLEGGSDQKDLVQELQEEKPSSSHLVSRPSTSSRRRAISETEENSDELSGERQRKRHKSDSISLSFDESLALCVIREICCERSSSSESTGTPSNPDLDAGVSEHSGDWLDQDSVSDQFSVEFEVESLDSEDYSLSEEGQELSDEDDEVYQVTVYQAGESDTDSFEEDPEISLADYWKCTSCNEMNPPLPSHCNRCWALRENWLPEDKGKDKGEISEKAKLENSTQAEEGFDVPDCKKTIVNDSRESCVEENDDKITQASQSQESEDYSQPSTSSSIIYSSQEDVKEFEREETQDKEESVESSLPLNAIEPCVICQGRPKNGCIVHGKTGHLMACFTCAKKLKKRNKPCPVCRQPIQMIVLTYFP
KLF5 inh – kruppel-like factor 5 inhibition | DLD-1 KLF5 promoter-luciferase reporter, luminescence | inhibition, % at 5 µM | 290,000 compounds, 0.23% hits | AID 1700;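 active = inhibition above a per-plate limit of that plate's mean compound inhibition plus 3 SD, cut at about 60% in these data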;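 also: 0% = DMSO wells and 100% = LY294002 at 200 µM; higher means less KLF5 promoter-driven luciferase light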
697 NFkB inh – lowers PMA/ionomycin-induced NF-kB signal in 697 B cells | 697 B-cell NF-kB luciferase reporter, 16 h | 330,000 compounds, 0.33% hits | inhibition, % at 4 µM; in the data active = inhibition above about 35%
aSyn UTR inh – 5' untranslated region of α-synuclein, MLPCN primary screen. alpha-synuclein 5'UTR reporter, inhibitor activity. inhibition, % (tested at 7.5 µM). 300,000 compounds, 0.82% hits; in the data active = inhibition above about 60%;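 also: H4 neuroglioblastoma cells stably carrying SNCA 5'UTR luciferase fusion; 0% = DMSO wells and 100% = positive control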
Gli-Sufu confirm – Gli-SUFU antagonism confirmation, single concentration; shares compounds with Gli-Sufu block; Sufu-KO-LIGHT cells, Gli luciferase reporter, luminescence; inhibition, % at 5 µM; 2,500 compounds, 40% hits;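 active = mean inhibition at 5 µM reaching about 45%, limit read from the data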;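 also: plate controls were DMSO-treated cells for no effect and wells lacking cells for full effect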
Gli cytotox – counter-screen for Gli-SUFU antagonists: cytotoxicity | shares compounds with Gli-Sufu block | Sufu-KO-LIGHT cells cytotoxicity, ATP luminescence | cytotoxicity, % at 5 µM | 2,500 compounds, 32% hits | AID 651994;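 active = mean cytotoxicity at 5 µM above about 25%, limit read from the data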;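 also: cells exposed to compound overnight for roughly 16 to 18 hours; plate controls were DMSO wells with cells for no effect and medium without cells for full effect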
Wnt3a cs – Wnt3a reporter inhibition counter-screen | shares compounds with Gli-Sufu block | Wnt-LIGHT cells, Wnt3a-driven luciferase reporter, luminescence | inhibition, % at 6.25 µM | 2,500 compounds, 20% hits;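 active = mean inhibition above about 25%, limit read from the data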
* hit, by the source's call; . = no result given.

SMILES | Gli-Sufu block | Jurkat NFkB inh | Mdm2 MdmX PPI | KLF5 inh | 697 NFkB inh | aSyn UTR inh | Gli-Sufu confirm | Gli cytotox | Wnt3a cs
COCCn1c(SCc2nc3ccccc3c(=O)[nH]2)nc2ccccc2c1=O | -4 | 6 | 24 | 1 | -10 | 39 | . | . | .
O=c1cc(CSc2nnc(Nc3ccccc3)s2)nc2sccn12 | 55 | -9 | 5 | 0 | -5 | . | 19 | 18 | -9
CCCn1c(N)c(C(=O)CSc2nnc(-c3ccoc3C)n2C)c(=O)n(C)c1=O | 76* | -16 | 12 | . | -4 | . | 12 | 22 | -25
CC(C)(C)NC(=O)C(=O)NNC(=O)c1cccc(F)c1 | 84* | -6 | -21 | -77 | -25 | -89 | -1 | 9 | -28
COc1ccccc1C(=O)Nc1ccc2oc(-c3ccc(F)cc3)nc2c1 | 95* | -33 | -17 | -43 | -45 | -201 | -12 | 16 | -71
CCOC(=O)N1CCN(C(=O)c2c(Cl)cnn2C)CC1 | 4 | 2 | 11 | -12 | 3 | -3 | . | . | .
CCN(CC)S(=O)(=O)c1cccc(C(=O)N[C@H](C(=O)Nc2nc3ccc(F)cc3s2)C(C)C)c1 | -3 | -48 | 9 | -5 | -59 | -83 | . | . | .
Cc1ccc(C(=O)NCC(=O)OCC(=O)c2ccc(Br)s2)cc1 | -11 | 0 | -3 | . | 7 | 9 | . | . | .
Cc1nc2ccc(S(=O)(=O)NCC(=O)Nc3cccc(F)c3)cc2s1 | -1 | 8 | 19 | 1 | -3 | 2 | . | . | .
CN(CC(=O)Nc1ccc(F)cc1)C(=O)COC(=O)c1cc(Br)c(Br)s1 | 65* | . | . | . | . | . | 9 | -13 | -6
Cc1ccccc1N1C(=O)c2cccc([N+](=O)[O-])c2C1=O | 65* | . | . | -23 | . | . | 18 | 5 | 14
CN(C)C1(CNC(=O)C2CCN(S(=O)(=O)c3cccc(C(F)(F)F)c3)CC2)CCCCC1 | 13 | -5 | 4 | -10 | 9 | 9 | . | . | .
Cc1n[nH]c(C)c1C(=O)CC1(O)C(=O)N(Cc2ccccc2)c2ccc(Br)cc21 (centres undefined) | -3 | 17 | -28 | 1 | -1 | 10 | . | . | .
O=C(c1cc(COc2ccc3ncccc3c2)on1)N1CCCC(O)C1 (centres undefined) | 29 | 7 | -12 | -24 | 1 | -36 | . | . | .
CC(=O)c1c(C)[nH]c(C(=O)Nc2cccc(S(=O)(=O)N(C)C)c2)c1C | 5 | -20 | 38 | -22 | 20 | -153 | . | . | .
Cc1ccc(C23CC4CC(CC(NC(=O)NCCN(C)C)(C4)C2)C3)cc1 | 11 | 0 | 50 | -29 | -1 | -9 | . | . | .
CC(=O)c1cccc(OCc2cc(C(=O)NCc3nc(C)c(C)s3)no2)c1 | -2 | -26 | 21 | -71 | -30 | -53 | . | . | .
CCC(=O)Nc1nc(C)c(-c2csc(Nc3cccc(C(=O)O)c3)n2)s1 | -5 | -2 | 0 | -17 | -12 | -1 | . | . | .
Cc1ccc2c(c1)c1c3n2CCN=C3CCC1 | 11 | -14 | 14 | -13 | -6 | 2 | . | . | .
COc1ccc(CN2CCN(CCCc3ccccc3)C(CCO)C2)cc1OC (centres undefined) | -8 | -6 | 6 | -7 | -6 | 0 | . | . | .
Cc1ccc(NC(=S)Nc2ccc(OC(F)F)c(Cl)c2)cc1Cl | 56* | . | . | -19 | . | 3 | 5 | -2 | -19
O=C(c1ccc(OC2CCN(Cc3ccc(F)cc3)CC2)cc1)N1CCCC1 | 55* | 4 | 17 | -27 | -4 | -2 | 16 | 8 | 11
Cc1nc(NCCc2ccc(S(N)(=O)=O)cc2)c2c(C)c(C)sc2n1 | 63* | 8 | 31 | -33 | -26 | -16 | 59* | 39* | 25
O=C(N/N=C/c1cc(Br)ccc1O)C(=O)Nc1ccccc1OC(F)(F)C(F)F | 60* | . | . | 36 | . | 82* | 73* | 32* | 58*
O=[N+]([O-])c1ccc(S(=O)(=O)N2CCN(c3ccc(N4CCOCC4)nn3)CC2)cc1 | 55 | -25 | 29 | . | 18 | 5 | 33 | 19 | -21
SMILES | Gli-Sufu block | Jurkat NFkB inh | Mdm2 MdmX PPI | KLF5 inh | 697 NFkB inh | aSyn UTR inh | Gli-Sufu confirm | Gli cytotox | Wnt3a cs
CN(CC(=O)Nc1ccc(F)cc1)C(=O)COC(=O)c1ccccc1 | 0 | -2 | 11 | . | 16 | -6 | . | . | .
CC(C)[C@H](NC(N)=O)C(=O)Nc1ccc(F)c(Cl)c1 | 53 | 0 | 1 | -18 | 2 | 18 | 4 | 1 | -6
CC1=CC(C)(C)N=C(Nc2nc(C)c3cc(C)cc(C)c3n2)N1 | 50 | 12 | 43 | 1 | -10 | -6 | 26 | 16 | -68
COc1ccc(NC(=O)c2nnn(CC(=O)Nc3ccc4c(c3)OCO4)c2N)cc1OC | -6 | 8 | 28 | -10 | 14 | 16 | . | . | .
COc1cc([N+](=O)[O-])ccc1NC(=O)NCCCN1CCCC1=O | -6 | 0 | 9 | -4 | 20 | 5 | . | . | .
N=C1/C(=C\c2ccc(-c3cccc(C(=O)O)c3)o2)C(=O)N=C2SC=C(c3ccccc3)N12 | -6 | 9 | 26 | -39 | 6 | -2 | . | . | .
CC12CCC(C(=O)OC3CCCCC3)(OC1=O)C2(C)C (centres undefined) | 1 | 5 | -5 | 0 | -2 | 3 | . | . | .
Nc1ccc(N=Nc2ccc(O)cc2)c(N)n1 | 60* | . | . | . | . | . | 39 | 26* | -206
CCOc1c(CNCCN2CCOCC2)cccc1OC | 52 | 7 | 12 | 0 | 14 | -16 | 30 | -1 | 23
C=C(C)CSc1nc2c(c(=O)[nH]c(=O)n2C)n1Cc1ccccc1 | . | -3 | -4 | . | -19 | 14 | . | . | .
C=C1C(=O)O[C@H]2[C@H]1[C@H](OC(=O)/C(C)=C\C)C[C@]1(CO1)[C@@H]1[C@H](OC(C)=O)C=C(C)[C@]21O | 9 | . | . | . | . | . | . | . | .
CCCCN=C1NN=C(c2ccc3c(c2)OCCO3)CS1 | -27 | -34 | -39 | 28 | -74 | -30 | . | . | .
Cc1ccc(C(=O)N2CCN(c3nc4ccccc4n3C)CC2)cc1 | 70* | -3 | -13 | -9 | -14 | 28 | 13 | 23 | -83
Cc1ccc(S(=O)(=O)N2CCN(C(=O)C3CCN(c4ncnc5sc(C)c(C)c45)CC3)CC2)c(C)c1 | 67* | . | . | . | . | . | 60* | 6 | -42
CCn1c(-c2nonc2NC(=O)c2ccccc2)nc2ccccc21 | 70* | -32 | 34 | -3 | -129 | 52 | 27 | 12 | 24
CCOC(=O)N1CCN(C(=O)CCCCCn2c(=S)[nH]c3ccsc3c2=O)CC1 | 69* | -5 | -13 | -29 | 14 | 10 | 27 | 2 | 26*
CCCCc1ccc(/C(C)=N/Nc2cc(N3CCOCC3)nc(C)n2)cc1 | 28 | 2 | 13 | -7 | -45 | -6 | . | . | .
